The structures appear in SMILES notation. In all, about 39,000 compounds went through this assay and about 500 (1.3%) were called active. The sample as a whole holds a higher share of actives than the screen did.

In the experiment the test system is S. aureus RN4220. In words: growth inhibition call (relative growth <= 0.2). Conditions: 50 µM.
Take `C[C@H]1CN([C@@H](C)CO)C(=O)Cc2cc(NC(=O)CCN3CCOCC3)ccc2O[C@H]1CN(C)Cc1ccccc1`: the growth inhibition call was “inactive”.
Regarding `O=C(O)c1ccc(S(=O)(=O)N(Cl)Cl)cc1`, the growth inhibition call was “inactive”.
The same measure for `O=C(C[C@H]1CC[C@H]2[C@@H](COC[C@@H](O)CN2C(=O)Nc2cccc(F)c2)O1)NCCCN1CCOCC1`: “inactive”.
With `CC1=CC(=O)c2ccccc2C1=O`, the growth inhibition call was “active”.
Consider `CC(C)NC(=N)NC(=N)Nc1ccc(Cl)cc1.Cl`, for which the growth inhibition call is “inactive”.
Regarding `O=C(C[C@@H]1CC[C@@H]2[C@H](COC[C@H](O)CN2C(=O)Nc2cccc(F)c2)O1)NCCCN1CCOCC1`, the growth inhibition call is “inactive”.
With `C[C@H]1CCCCO[C@@H](CN(C)C(=O)Nc2ccccc2)[C@@H](C)CN([C@@H](C)CO)C(=O)c2cc(NC(=O)c3ccccc3)ccc2O1`, the growth inhibition call is “inactive”.
Consider `COc1ccc(OCCN2CCC(C(=O)N[C@@H](c3ccc(F)cc3)c3ccc4ccccc4n3)CC2)cc1`, for which the growth inhibition call was “inactive”.
As for `CC(=O)O[C@@H]1CC[C@@]2(C)[C@@H](CC[C@]3(C)[C@@H]2C(=O)C=C2[C@@H]4[C@@H](C)[C@H](C)CC[C@]4(C)CC[C@]23C)[C@@]1(C)C(=O)O`, the growth inhibition call is “active”.
In the case of `C[C@@H]1CN([C@H](C)CO)C(=O)c2cc(NC(=O)Nc3cccc4ccccc34)ccc2O[C@H]1CN(C)S(=O)(=O)c1ccccc1`, the growth inhibition call was “inactive”.
Take `O=C(C[C@H]1CC[C@H]2[C@@H](COC[C@@H](O)CN2C(=O)c2ccncc2)O1)NC1CCC1`: the growth inhibition call is “inactive”.
Turning to `Cc1ccc(S(=O)(=O)Nc2ccc3c(c2)C(=O)N([C@H](C)CO)C[C@H](C)[C@H](CN(C)S(=O)(=O)c2ccc(F)cc2)OCCCC[C@@H](C)O3)cc1`, the growth inhibition call is “inactive”.
For `Cc1cc(=O)n2nc(C(=O)O)nc2[nH]1` the value was “inactive”.
In the case of `COc1ccccc1CNC(=O)C[C@H]1CC[C@@H]2[C@H](COC[C@H](O)CN2C(=O)Nc2ccc(Cl)cc2)O1`, the growth inhibition call is “inactive”.
In the case of `CC(C)NC(=O)Nc1ccc2c(c1)C(=O)N([C@H](C)CO)C[C@@H](C)[C@@H](CN(C)C(=O)Nc1ccc(C(F)(F)F)cc1)OCCCC[C@@H](C)O2`, the growth inhibition call was “inactive”.
The same measure for `Cc1noc(C)c1S(=O)(=O)Nc1ccc2c(c1)C(=O)N([C@H](C)CO)C[C@@H](C)[C@H](CN(C)Cc1ccc3c(c1)OCO3)O2`: “inactive”; for `Cc1noc(C)c1S(=O)(=O)Nc1ccc2c(c1)CC(=O)N([C@@H](C)CO)C[C@H](C)[C@H](CN(C)Cc1ccc(C(=O)O)cc1)O2`: “inactive”.
The same measure for `Cc1ccc(S(=O)(=O)N(C)C[C@H]2Oc3ccc(NS(=O)(=O)c4ccccc4)cc3C(=O)N([C@@H](C)CO)C[C@H]2C)cc1`: “inactive”; for `C[C@H](CO)N1C[C@H](C)[C@H](CN(C)C(=O)CCC(F)(F)F)OCCCC[C@H](C)Oc2ccc(NC(=O)C3CCCCC3)cc2C1=O`: “inactive”; for `NC[C@@H]1CCCO1`: “inactive”.
Turning to `O=C(C[C@H]1CC[C@H]2[C@@H](COC[C@H](O)CN2C(=O)Nc2ccc(Cl)cc2)O1)NCCc1ccncc1`, the growth inhibition call is “inactive”.
In the case of `CC[C@@H](C)CCCC(=O)N[C@@H](CCN)C(=O)N[C@H](C(=O)N[C@@H](CCN)C(=O)N[C@H]1CCNC(=O)[C@H]([C@@H](C)O)NC(=O)[C@H](CCN)NC(=O)[C@H](CCN)NC(=O)[C@H](CC(C)C)NC(=O)[C@@H](CC(C)C)NC(=O)[C@H](CCN)NC1=O)[C@@H](C)O`, the growth inhibition call was “inactive”.
For the molecule `Cc1noc(C)c1S(=O)(=O)Nc1ccc2c(c1)C(=O)N([C@@H](C)CO)C[C@@H](C)[C@@H](CN(C)C(=O)NC(C)C)O2`, the growth inhibition call was “inactive”.
The same measure for `Cc1noc(C)c1NC(=O)N(C)C[C@H]1Oc2ccc(NS(=O)(=O)c3c(C)noc3C)cc2CC(=O)N([C@H](C)CO)C[C@H]1C`: “inactive”; for `CC(=O)OC1CC(OC(C)=O)C2(C)C(CC(OC(C)=O)C3(C)C4=CC(=O)OC(c5ccoc5)C4(C)CCC32)C1(C)C` (stereo unspecified): “inactive”.
Consider `CCOc1ccc2ccccc2c1C(=O)NC1C(=O)N2C1SC(C)(C)C2C(=O)[O-].[Na+]` (stereo unspecified), for which the growth inhibition call was “active”.
For the molecule `O=C(C[C@@H]1CC[C@H]2[C@@H](COC[C@H](O)CN2C(=O)Nc2cccc(F)c2)O1)NCc1ccccc1Cl`, the growth inhibition call was “inactive”.
The same measure for `CCOC(=O)CC1=NNC(=N)SC1`: “inactive”; for `C[C@H](CO)N1C[C@H](C)[C@H](CN(C)CC2CC2)OCCCC[C@H](C)Oc2ccc(NC(=O)Nc3ccc(C(F)(F)F)cc3)cc2C1=O`: “inactive”; for `C[C@H](O)C#Cc1cnc2c(c1)C(=O)N([C@@H](C)CO)C[C@H](C)[C@@H](CN(C)C(=O)Nc1ccc(C(F)(F)F)cc1)O2`: “inactive”.
`CN(CC(=O)Nc1ccc(F)cc1F)S(=O)(=O)c1ccc2c(c1)c(=O)n(C)c(=O)n2C`: the growth inhibition call was “inactive”.
On to `C[C@@H]1CN([C@@H](C)CO)C(=O)c2cccc(NC(=O)c3ccc(-c4nccs4)cc3)c2O[C@H]1CN(C)S(=O)(=O)c1cn(C)cn1`, for which the growth inhibition call is “inactive”.
The same measure for `CC(=O)N[C@@H](CCCNC(=N)N)C(=O)N[C@H]1CSSC[C@@H](C(N)=O)NC(=O)[C@H](Cc2c[nH]c3ccccc23)NC(=O)[C@H](CCCNC(=N)N)NC(=O)[C@@H](Cc2ccccc2)NC(=O)[C@H](Cc2cnc[nH]2)NC(=O)[C@@H](C)NC1=O`: “inactive”; for `COc1ccc(S(=O)(=O)Nc2ccc3c(c2)CC(=O)N([C@@H](C)CO)C[C@H](C)[C@@H](CN(C)S(C)(=O)=O)O3)cc1`: “inactive”.
The same measure for `O=C(CCCCC(=O)N/N=C/c1cc(I)cc(I)c1O)NO`: “active”.
As for `C[N+](C)(C)CCCCCCNC(=O)[C@@H]1C[C@@H]2C(=O)N[C@@H](CCCC[N+](C)(C)C)C(=O)N2[C@@H]1c1ccc(O)cc1`, the growth inhibition call is “active”.
Consider `C[C@H]1CN([C@@H](C)CO)C(=O)c2cc(NC(=O)Cc3ccccc3)ccc2O[C@H]1CN(C)C(=O)Nc1cccc2ccccc12`, for which the growth inhibition call was “inactive”.
On to `[N-]=[N+]=N[C@]1(CO)O[C@@H](n2ccc(N)nc2=O)[C@@H](O)[C@@H]1O`, for which the growth inhibition call is “inactive”.
For `Oc1cc(C2CCCCC2)cc(C2CCCCC2)c1` the value was “active”.
As for `C[C@H](O)C#Cc1ccc2c(c1)O[C@H](CN(C)C(=O)c1ccccc1)[C@@H](C)CN([C@H](C)CO)S2(=O)=O`, the growth inhibition call was “inactive”.
As to `COc1cc([C@@H]2c3cc4c(cc3[C@@H](O[C@@H]3O[C@@H]5CO[C@@H](C)O[C@H]5[C@H](O)[C@H]3O)[C@@H]3COC(=O)[C@@H]23)OCO4)cc(OC)c1O`, the growth inhibition call is “inactive”.
For `COc1ccc(NC(=O)Nc2cccc3c2O[C@@H](CN(C)S(C)(=O)=O)[C@H](C)CN([C@@H](C)CO)C3=O)cc1`, the growth inhibition call was “inactive”.
Consider `COc1cc(NC(=O)c2cccc(-n3cc(NC(=O)Nc4cccc(C)c4)cn3)c2)cc(OC)c1OC`, for which the growth inhibition call was “inactive”.
`C[C@@H]1CN([C@@H](C)CO)S(=O)(=O)c2ccc(C#Cc3ccncc3)cc2O[C@H]1CN(C)C(=O)C1CCOCC1`: the growth inhibition call is “inactive”.
As for `O=C(CCCCCCC(=O)Nc1ccccc1O)N/N=C/[C@H](O)[C@@H](O)[C@@H](O)[C@H](O)C(=O)O`, the growth inhibition call is “inactive”.
As for `C[C@H]1CN([C@@H](C)CO)C(=O)Cc2cc(NC(=O)Nc3cccc4ccccc34)ccc2O[C@H]1CN(C)Cc1ccc(Oc2ccccc2)cc1`, the growth inhibition call was “inactive”.
For `C[C@@H]1CN([C@@H](C)CO)C(=O)c2cc(NC(=O)Cc3ccccc3)ccc2O[C@@H](C)CCCCO[C@H]1CN(C)Cc1ccc2c(c1)OCO2` the value was “inactive”; for `C[C@H]1CN([C@@H](C)CO)C(=O)c2cccc(NS(=O)(=O)c3cn(C)cn3)c2O[C@H]1CN(C)S(=O)(=O)c1ccccc1`, “inactive”.
For the molecule `COc1ccc(S(=O)(=O)N(C)C[C@H]2Oc3ccc(NS(=O)(=O)c4c(C)noc4C)cc3C(=O)N([C@@H](C)CO)C[C@@H]2C)cc1`, the growth inhibition call is “inactive”.
For `C[C@@H]1CCCCO[C@H](CN(C)S(=O)(=O)c2ccccc2)[C@@H](C)CN([C@H](C)CO)C(=O)c2cc(NC(=O)Nc3ccc(F)cc3)ccc2O1`, the growth inhibition call was “inactive”.
The same measure for `CO[C@@H]1CN(C)C(=O)c2cc(NS(C)(=O)=O)ccc2OC[C@@H](C)N(C(=O)C2CCCCC2)C[C@H]1C`: “inactive”; for `CO[C@@H]1CN(C)C(=O)c2ccc(NS(=O)(=O)CC(F)(F)F)cc2OC[C@H](C)N(Cc2nccs2)C[C@H]1C`: “inactive”; for `CCCNC(=O)N1C[C@]2(CCN(CC2)S(=O)(=O)c2ccccc2)c2c(n(c3cc(ccc23)OC)C)[C@@H]1CO`: “inactive”.
As to `CS(=O)(=O)NCc1cnc2n1CCN(C(=O)[C@H]1CCOC1)CC2`, the growth inhibition call is “inactive”.
For the molecule `Cn1cnc(CCNC(=O)C[C@@H]2CC[C@@H]3[C@H](COC[C@@H](O)CN3C(=O)Nc3ccc(C(F)(F)F)cc3)O2)c1`, the growth inhibition call was “inactive”.
With `CO[C@@H]1CN(C)C(=O)c2ccc(NS(=O)(=O)CC(F)(F)F)cc2OC[C@@H](C)N(C(=O)c2ccc3c(c2)OCO3)C[C@H]1C`, the growth inhibition call is “inactive”.
For `C[C@H]1CN([C@@H](C)CO)C(=O)c2cccc(NC(=O)Nc3ccc4c(c3)OCO4)c2O[C@H]1CN(C)C(=O)Nc1cccc2ccccc12`, the growth inhibition call was “inactive”.
As to `COc1cc2nc(N3CCCN(Cc4ccccc4)CC3)nc(Nc3ccc(F)c(Cl)c3)c2cc1OC`, the growth inhibition call was “inactive”.
For `C[C@@H]1CCCCO[C@@H](CN(C)C(=O)C2CCCCC2)[C@@H](C)CN([C@H](C)CO)C(=O)c2cc(NC(=O)C3CCCCC3)ccc2O1` the value was “inactive”.
In the case of `Cc1ccc(S(=O)(=O)N(C)C[C@@H]2Oc3ccc(NC(=O)Nc4cccc5ccccc45)cc3C(=O)N([C@@H](C)CO)C[C@H]2C)cc1`, the growth inhibition call was “inactive”.
As for `O=C(/C=C/c1cccc(-c2cn(-c3cccc(C(=O)N4CCC5(CC4)C(=O)NCN5c4ccccc4)c3)nn2)c1)NO`, the growth inhibition call was “inactive”.
Turning to `CN1CCN(c2c(F)cc3c(=O)c(C(=O)O)cn4c3c2SCC4)CC1`, the growth inhibition call was “active”.
In the case of `C[C@@H]1CN([C@@H](C)CO)C(=O)c2cc(NC(=O)CCC(F)(F)F)ccc2O[C@H]1CN(C)C(=O)Nc1ccc(C(F)(F)F)cc1`, the growth inhibition call is “inactive”.
For `O=C(NCCN1CCOCC1)C(=O)NC[C@H]1OCCN1S(=O)(=O)c1ccc(F)cc1` the value was “inactive”; for `CC(=O)[C@]1(O)Cc2c(O)c3c(c(O)c2[C@@H](O[C@@H]2C[C@@H](N)[C@H](O)[C@@H](C)O2)C1)C(=O)c1c(O)cccc1C3=O`, “active”; for `Cc1ccc2sc(N(CCCN(C)C)C(=O)c3ccc(S(=O)(=O)N(C)C4CCCCC4)cc3)nc2c1C`, “active”.
On to `O=C(C[C@@H]1CC[C@H]2[C@@H](COC[C@H](O)CN2C(=O)Nc2ccc(C(F)(F)F)cc2)O1)NCCc1ccncc1`, for which the growth inhibition call was “active”.
In the case of `O=C(C[C@@H]1CC[C@H]2[C@@H](COC[C@H](O)CN2C(=O)Nc2ccc(C(F)(F)F)cc2)O1)NCc1ccncn1`, the growth inhibition call was “inactive”.
For `CON=C(C(=O)NC1C(=O)N2C(C(=O)[O-])=C(CSc3nc(=O)c([O-])nn3C)CSC12)c1csc(N)n1.O.O.O.[Na+].[Na+]` (stereo unspecified), the growth inhibition call is “inactive”.
The same measure for `CC(C)Oc1cccc(CC(=O)N2CCC[C@](CC[N+]34CCC(c5ccccc5)(CC3)CC4)(c3ccc(Cl)c(Cl)c3)C2)c1`: “active”; for `Cc1noc(C)c1S(=O)(=O)Nc1ccc2c(c1)C(=O)N([C@H](C)CO)C[C@H](C)[C@H](CN(C)Cc1ccccc1)OCCCC[C@@H](C)O2`: “inactive”; for `COc1ccc(-c2ccc3c(c2)O[C@H](CN(C)CC2CCOCC2)[C@@H](C)CN([C@H](C)CO)S3(=O)=O)cc1`: “inactive”.
As for `C[C@@H]1CN([C@@H](C)CO)C(=O)c2cccc(NC(=O)Nc3ccc(C(F)(F)F)cc3)c2O[C@H]1CN(C)C(=O)NC1CCCCC1`, the growth inhibition call is “inactive”.
With `C[N+](C)(C)CCCCNC(=O)[C@H]1C[C@H]2C(=O)N[C@@H](CCCC[N+](C)(C)C)C(=O)N2[C@H]1c1ccc(O)cc1`, the growth inhibition call is “inactive”.
For the molecule `COC1C=COC2(C)Oc3c(C)c(O)c4c(O)c(c5c(nc6cc(C)ccn65)c4c3C2=O)NC(=O)C(C)=CC=CC(C)C(O)C(C)C(O)C(C)C(OC(C)=O)C1C` (stereo unspecified), the growth inhibition call was “active”.
Take `C[C@@H]1CN([C@H](C)CO)S(=O)(=O)c2ccc(-c3cccnc3)cc2O[C@@H]1CN(C)C(=O)c1ccc2c(c1)OCO2`: the growth inhibition call is “inactive”.

The values are drawn from the antibiotic and cytotoxicity screens of Wong et al. (2023).
